Bioassay records from PubChem BioAssay.
MITF primary – blocks human microphthalmia-associated transcription factor | inhibition, % at 2.6 µM | AlphaScreen MITF homodimerization, bead proximity signal | hit rate 0.91% among 650,000 | O75030 | AID 1259374; in the data active = inhibition above about 50%;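 note: 0% = vehicle wells with protein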
FBW7 act – human FBW7 E3 ligase activation, primary screen | Q969H0 | AlphaScreen FBW7–phospho-cyclin E peptide binding, activator screen | normalized activity (activation), % at 26.1 µM | hit rate 0.13% among 650,000 | AID 1259310; in the data active = normalized activity above about 1.9%;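 note: purified mutant Fbw7 with reduced substrate affinity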
Target sequence (Q969H0 whole entry, looked up): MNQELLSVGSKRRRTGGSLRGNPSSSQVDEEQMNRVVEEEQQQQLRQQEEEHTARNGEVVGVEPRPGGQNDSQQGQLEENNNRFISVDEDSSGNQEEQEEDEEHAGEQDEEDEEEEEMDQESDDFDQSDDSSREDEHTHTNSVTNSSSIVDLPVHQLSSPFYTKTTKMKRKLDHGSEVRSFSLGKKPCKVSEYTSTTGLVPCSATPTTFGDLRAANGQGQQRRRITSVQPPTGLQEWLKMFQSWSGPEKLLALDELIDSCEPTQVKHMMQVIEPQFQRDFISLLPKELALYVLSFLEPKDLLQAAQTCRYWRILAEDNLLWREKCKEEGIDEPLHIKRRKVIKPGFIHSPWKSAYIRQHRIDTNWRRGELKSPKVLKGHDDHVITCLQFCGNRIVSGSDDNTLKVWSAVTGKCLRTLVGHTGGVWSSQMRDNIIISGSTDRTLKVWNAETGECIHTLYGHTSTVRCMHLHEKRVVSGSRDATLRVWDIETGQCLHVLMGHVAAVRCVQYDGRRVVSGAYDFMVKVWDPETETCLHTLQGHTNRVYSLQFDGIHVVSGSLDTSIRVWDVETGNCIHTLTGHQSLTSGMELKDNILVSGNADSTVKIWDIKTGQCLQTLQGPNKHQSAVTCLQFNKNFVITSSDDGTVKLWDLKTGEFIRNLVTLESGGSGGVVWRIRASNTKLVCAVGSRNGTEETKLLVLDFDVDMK
TEAD-YAP block – TEAD-YAP interaction inhibition. hit rate 1.4% among 640,000. inhibition, % at 9.12 µM. HEK-TIYL cells, TEAD-Gal4/YAP UAS-luciferase luminescence. AID 1259422; in the data active = inhibition above about 32%;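 note: 0% = median of test compound wells and 100% = reference inhibitor wells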
GPR151 ag – activates the human receptor GPR151. Q8TDV0. PathHunter beta-arrestin GPR151 cells, luminescence. hit rate 1% among 650,000. activation, % at 11.2 µM; in the data active = activation above about 4.9%;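 note: 0% = median of compound wells and 100% = cells with positive control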
An asterisk follows results filed as active; ! = a repeat was not active. Sampled rows, rich in hits. Any-hit rate of the full collection: about 3.5%.

SMILES	MITF primary	FBW7 act	TEAD-YAP block	GPR151 ag
Cc1cc(N/N=C/c2cc([N+](=O)[O-])ccc2O)nc(-c2ccccc2O)n1	-11.6	-0.1	77.4*	0.1
CCOc1ccc(N(C(C)C(=O)Nc2ccccc2OCC)S(C)(=O)=O)cc1 (stereo not given)	9.2	-0.1	53.9*	-0.1
COCCOCCCN1CCC2(CC1)NC(=O)Cc1ccccc12	11.7	0.1	7.1	-0.6
N#Cc1ccc(C(=O)N2CCN(Cc3ccccc3)CC2)c(F)c1	2.0	-0.2	-0.3	-1.2
CC(=O)c1ccc(C(=O)Nc2nc3c(s2)CCCC3)cc1	3.6	-0.1	65.0*	-1.0
COc1ccc(CN2CCN(C(=O)CC(C)C)CC2)c(OC)c1OC	39.9	0.0	7.4	-0.2
O=C(NC1CCCCC1)c1cc2cc(Cl)ccc2oc1=O	10.4	0.2	1.2	-2.0
O=C(NCc1ccc(Cl)cc1)C1CCN(C(=O)c2n[nH]c3ccccc23)CC1	-4.6	0.0	-2.9	-0.3
COc1cc(Nc2nc3ccccc3n3cnnc23)cc(OC)c1OC	-4.1	-0.2	-4.1	-1.0
Cc1ccc(C)c(C2=C/C(=C/c3ccc4c(c3)OCO4)C(=O)O2)c1	4.8	-0.1	7.1	-0.5
CCOc1cc(C(Nc2ccccn2)c2ccc3cccnc3c2O)ccc1OC (stereo not given)	31.2	-0.4	88.6*	0.8
CN1CCN(C(CNS(=O)(=O)c2cccc(F)c2)c2ccc3c(c2)CCN3C)CC1 (stereo not given)	59.5*	0.0	7.1	1.1
C/C(=N\NC(=O)C1COc2ccccc2O1)c1ccccc1 (stereo not given)	1.2	0.5	25.4	-1.6
CCOc1ccc2c(c1)C(C)=CC(C)(C)N2S(=O)(=O)c1ccc(Br)cc1	4.8	-0.1	61.2*	1.0
Cc1cccc(N=C2N=C(N)c3ccccc32)c1C	-3.5	0.1	9.4	0.2
Cc1cccc2cc(-c3ccc(F)cc3)cn12	8.1	1.7	-0.1	1.9
C=C1C2(C(=O)Nc3cc(C)ccc3OC)CCC(C2)C1(C)C (stereo not given)	-8.5	0.8	1.2	-0.5
COc1cccc(CN(CCN(C)C)C(=O)Nc2ccc(-c3cn[nH]c3)cc2N(C)C)c1	25.3	-0.2	49.6*	-1.5
COc1ccc(C(=O)C(C)Sc2nc(C)cc(=O)[nH]2)cc1 (stereo not given)	-10.5	0.6	-2.5	-2.0
C[C@H](Nc1nc(-c2cccc3ncccc23)cnc1N)c1ccccc1	13.6	0.1	59.7*	-0.7
O=c1nc(N/N=C/C=C/c2ccccc2)cn[nH]1	7.3	-0.1	50.4*	-2.9
COC(=O)C1=C(C)N(Cc2ccco2)C(=O)/C1=C\c1cc(C)n(-c2ccccc2F)c1C	72.2*	-0.3	-9.7	-0.3
CC(C)CC(=O)Nc1nc2ccc(S(=O)(=O)N3CCCCC3)cc2s1	-0.4	-0.1	51.9*	0.6
CCCn1cnc2scc(-c3cccc([N+](=O)[O-])c3)c2c1=O	-5.4	0.0	-11.0	-0.4
Cc1noc(C)c1-c1nc(NCc2nc3ccccc3[nH]2)c2ncn(-c3ccsc3)c2n1	18.2	0.1	8.0	0.5
SMILES	MITF primary	FBW7 act	TEAD-YAP block	GPR151 ag
Cc1cc(N/N=C/c2ccc(O)c(C)c2O)nc(-c2ccccc2O)n1	-1.9	0.2	42.3*	0.4
COc1cc(/C=C2/C(=O)NC(=O)N(Cc3ccco3)C2=O)ccc1OCC(=O)O	77.2*	-0.1	6.6	3.4
Cc1cccc(OCC(=O)Nc2nccs2)c1C	7.2	-0.1	32.0*	-4.6
C=CCNC(=S)NNc1nc(Nc2ccccc2)nc(N2CCCCC2)n1	14.9	0.0	33.9*	1.2
CNC(=O)c1ncccc1Nc1cc(Nc2ccc3c(c2)CCC(=O)N3)ncc1C(F)(F)F	-8.1	-0.1	35.2*	1.2
Nc1nccc(-c2ccc3nc(C4COc5ccc(C(=O)NCCc6ccccn6)cc5C4)[nH]c3c2)n1 (stereo not given)	11.0	9.0*	-6.0	0.6
CCSc1nc2c(c(=O)[nH]c(=O)n2C)n1CCCc1ccccc1	5.3	0.4	0.0	0.8
C=CCNCCCOc1ccc(C(C)(C)C)cc1C	31.6	0.1	-6.6	-0.6
COc1ccc(S(=O)(=O)Nc2cccc(-c3ccc(N4CCCCC4)nn3)c2)cc1C	-10.5	-0.1	46.2*	-2.6
CC1CCC(C(C)C)C(OC(=O)Cn2c(-c3ccccc3)[n+](C)c3ccccc32)C1 (stereo not given)	4.5	0.1	83.3*	1.2
c1cc(-c2ccc(-c3cn[nH]c3)cc2)nc(Nc2ccc(-n3cnc(N4CCOCC4)n3)cc2)n1	43.5	0.7	-3.3	-0.4
Cc1ccc(-n2c(SCC(=O)NCc3ccco3)nc3n[nH]c(C)c3c2=N)cc1C	-0.4	-0.1	56.1*	2.8
CCN(CC)c1ccc(/C=N/NC(=O)c2nnn(-c3nonc3N)c2COC)c(O)c1	-6.8	-0.1	36.5*	0.0
Cc1c(/C=N/NC(=O)CCc2ccc(S(=O)(=O)N3CCOCC3)cc2)cc(C#N)n1C	5.8	0.0	3.7	1.6
Oc1ccccc1-c1ccc2c(-c3ccc(N4CCNCC4)cc3)[nH]nc2n1	7.9	0.0	61.4*	0.5
COCCn1c(C)cc(/C=C2/C(=O)NC(=S)N(Cc3ccco3)C2=O)c1C	64.8*	-0.9	-1.0	1.2
COc1ccc(N2CCN(C(CNS(=O)(=O)c3ccc(OC)c(C)c3)c3ccco3)CC2)cc1 (stereo not given)	68.1*	-0.1	5.7	0.1
O=c1c(-c2ccc(O)cc2)coc2cc(O)ccc12	18.9	0.3	73.2*!	-1.8
O=C(c1ccc(SCc2ccccc2Cl)c([N+](=O)[O-])c1)N1CCCCC1	10.5	-0.2	1.3	-0.6
CC(C)NC(=O)c1cc(-c2ccc(Br)cc2)on1	12.7	0.6	-57.5	-1.2
CCn1c(N/N=C/c2ccccc2Cl)nc2c1c(=O)[nH]c(=O)n2C	2.6	0.0	8.1	-1.4
O=C(O)C1(c2ccccc2)CCN(S(=O)(=O)c2ccccc2)CC1	15.8	0.1	-2.1	-1.4
Cc1cc(NCCc2ccc(O)cc2)nc(-c2ccc(N3CCN(C)CC3)cc2)n1	13.4	0.1	52.8*	1.8
CC1(C)CC(=O)C2=C(C1)NC(=S)NC2C1CCCCC1 (stereo not given)	-8.0	-0.1	-0.9	1.7
CCCNC(=O)c1c(NC(=O)c2ccc(C)cc2)sc2c1CCC(C)C2 (stereo not given)	-4.9	0.1	0.8	0.7
O=c1c2ccccc2cnn1-c1nc2ccccc2s1	27.4	0.2	90.0*	-0.9
CCCNc1ccc2ncc(-c3ccc(O)c(OC)c3)n2n1	-1.3	-0.3	71.3*	-0.3
COc1cccc(/C=N/NC(=O)CCCCC(=O)N/N=C/c2cccc(OC)c2)c1	-7.4	0.2	73.6*	2.5
